Inconclusive results are not listed. Calls of active or inactive are those of the source. Unless noted, calls follow the shape of the dose curve; as a rule, active = well fitted curve in the direction sought with a large enough effect in the repeat runs; inconclusive = weak or mixed curves; inactive = no such curve, though single readings can be large; an effect the other way counts as inactive or inconclusive.
Tests used:
[1] = qHTS assay to identify small molecule antagonists of the glucocorticoid receptor (GR) signaling pathway - cell viability counter screen (AID 720693); also: nearly all actives have a fitted effect of over 55% in size
[2] = qHTS assay for identifying genotoxic compounds that show differential cytotoxicity against isogenic chicken DT40 cell lines with known DNA damage response pathways - wild type cell line (AID 743012); also: nearly all actives have a fitted effect of over 60% in size
Method in brief: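 CellTiter-Glo luminescence readout of viability in wild type DT40 cells after 40 h compound exposure at 37 C/5% CO2; 300 cells/well; reagent incubated 30 min at room temperature before reading.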

[3] = qHTS assay for identifying genotoxic compounds that show differential cytotoxicity against isogenic chicken DT40 cell lines with known DNA damage response pathways - Rev3 mutant cell line (AID 743014); also: nearly all actives have a fitted effect of over 55% in size
[4] = qHTS assay for identifying genotoxic compounds that show differential cytotoxicity against isogenic chicken DT40 cell lines with known DNA damage response pathways - Rad54/Ku70 mutant cell line (AID 743015); also: nearly all actives have a fitted effect of over 60% in size
[5] = qHTS assay to identify small molecule antagonists of the androgen receptor (AR) signaling pathway using the MDA cell line - cell viability counter screen (AID 743041; also: nearly all actives have a fitted effect of over 45% in size)
Method in brief: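 In this qHTS counter assay, fluorescence intensity after CellTiter-Fluor addition indicated viability of MDA-kb2 AR-luc cells given compounds and R1881 for 16 h at 37C.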

[6] = qHTS assay to identify small molecule antagonists of the thyroid receptor (TR) signaling pathway - cell viability counter screen (AID 743064); also: nearly all actives have a fitted effect of over 50% in size
Method in brief: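 CellTiter-Fluor readout, 30 min at 37 °C/5% CO2, following 23.5 h incubation of GH3.TRE-Luc cells with test compound and 1 nM T3 (final).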

[7] = tested on: thyroid hormone receptor (rat, GH3 cells); test: qHTS assay to identify small molecule agonists of the thyroid receptor (TR) signaling pathway (AID 743066; calls by dose curve)
[8] = biological target: Estrogen receptor (Homo sapiens) (UniProt P03372); test: qHTS assay to identify small molecule antagonists of the estrogen receptor alpha (ER-alpha) signaling pathway (AID 743069; active = well fitted curve in the direction sought with a large enough effect in the signal ratio in the repeat runs, not every such curve was filed as active; the % refers to the signal ratio)
Method in brief: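 A 17beta-estradiol challenge was applied right after compound transfer to ER-alpha-UAS-bla HEK293 cells previously kept in charcoal-stripped serum. Plates stood 18 hr at 37C and 5% CO2; fluorescence was read following 2 hr FRET substrate loading at room temperature.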

[9] = qHTS assay to identify small molecule antagonists of the estrogen receptor alpha (ER-alpha) signaling pathway - cell viability counter screen (AID 743074; calls by dose curve;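 also: HEK293 cells carrying ER-alpha-UAS-bla reporter stimulated with 17beta-estradiol; nearly all actives have a fitted effect of over 45% in size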)
[10] = biological target: Estrogen receptor (Homo sapiens) (UniProt P03372); test: qHTS assay to identify small molecule agonists of the estrogen receptor alpha (ER-alpha) signaling pathway (AID 743075; calls by dose curve;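 also: HEK293 GripTite cells with ER-alpha and UAS-driven beta-lactamase reporter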)
[11] = biological target: Estrogen receptor (Homo sapiens) (UniProt P03372); test: qHTS assay to identify small molecule agonists of the estrogen receptor alpha (ER-alpha) signaling pathway using the BG1 cell line (AID 743079); also: nearly all actives have a fitted effect of over 20% in size
[12] = qHTS assay to identify small molecule antagonists of the estrogen receptor alpha (ER-alpha) signaling pathway using the BG1 cell line (AID 743080; calls by dose curve;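 also: BG1 cells stimulated with 17beta-estradiol alongside compound; series mostly up to about 70 µM; nearly all actives have a fitted effect of over 25% in size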)
Method in brief: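 BG1-Luc-4E2 cells (endogenous full-length ER-alpha, stable 4×ERE-luciferase) were starved 5 days in phenol-red-free medium with 10% charcoal-stripped FBS, plated 24 h, then given compound plus 17beta-estradiol for 21.5 h at 37 C; ONE-Glo luminescence read after 30 min.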

[13] = qHTS assay to identify small molecule antagonists of the estrogen receptor alpha (ER-alpha) signaling pathway using the BG1 cell line - cell viability counter screen (AID 743081);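 also: compound given together with 17beta-estradiol as the ER stimulus; series mostly up to about 70 µM; nearly all actives have a fitted effect of over 45% in size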
[14] = qHTS assay to identify aromatase inhibitors - cell viability counter screen (AID 743084);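 also: cells stimulated with testosterone during compound exposure; nearly all actives have a fitted effect of over 55% in size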
[15] = qHTS assay to identify small molecule antagonists of the thyroid receptor (TR) signaling pathway (AID 743065); also: series mostly up to about 70 µM; nearly all actives have a fitted effect of over 55% in size
Method in brief: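 GH3.TRE-Luc rat pituitary cells carrying two TR response elements driving luciferase were plated for 4 h, given compound plus 1 nM T3 (final), and incubated 23.5 h at 37 C. ONE-Glo luminescence measured reporter inhibition; CellTiter-Fluor fluorescence tracked cytotoxicity.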

[16] = biological target: Aromatase (Homo sapiens) (UniProt P11511); test: qHTS assay to identify aromatase inhibitors (AID 743083)
[17] = qHTS assay to identify small molecule antagonists of the androgen receptor (AR) signaling pathway - cell viability counter screen (AID 743033; also: nearly all actives have a fitted effect of over 45% in size)
[18] = biological target: Androgen receptor (Homo sapiens) (UniProt P10275); test: qHTS assay to identify small molecule antagonists of the androgen receptor (AR) signaling pathway (AID 743035; active = well fitted inhibition curve with a large enough effect in the signal ratio in the repeat runs, not every such curve was filed as active; the % refers to the signal ratio)
Method in brief: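 AR-bla HEK293 reporter cells; 4 h settle at 37C/5% CO2; compound + R1881 agonist, 16 h at 37C; LiveBLAzer B/G FRET substrate 2 h RT; fluorescence intensity read. qHTS format.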

[19] = biological target: Androgen receptor (Homo sapiens) (UniProt P10275); test: qHTS assay to identify small molecule agonists of the androgen receptor (AR) signaling pathway using the MDA cell line (AID 743040; also: nearly all actives have a fitted effect of over 20% in size)
Method in brief: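 Cell-based luciferase reporter: MDA-kb2, MMTV promoter (AR + GR response elements). 16 h compound exposure at 37C; ONE-Glo, 30 min RT, luminescence.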

[20] = biological target: Androgen receptor (Homo sapiens) (UniProt P10275); test: qHTS assay to identify small molecule agonists of the androgen receptor (AR) signaling pathway (AID 743036; active = well fitted activation curve with a large enough effect in the signal ratio in the repeat runs, with a control signal flat, not every such curve was filed as active; the % refers to the signal ratio)
Method in brief: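 Following a 4 h settling period, AR-UAS-bla HEK293 cells were dosed with compounds for 16 h at 37C. A 2 h room-temperature incubation with LiveBLAzer B/G FRET substrate preceded the fluorescence measurement.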

Measured: Potency

Sequence of Androgen receptor (Homo sapiens) (P10275 whole entry, looked up): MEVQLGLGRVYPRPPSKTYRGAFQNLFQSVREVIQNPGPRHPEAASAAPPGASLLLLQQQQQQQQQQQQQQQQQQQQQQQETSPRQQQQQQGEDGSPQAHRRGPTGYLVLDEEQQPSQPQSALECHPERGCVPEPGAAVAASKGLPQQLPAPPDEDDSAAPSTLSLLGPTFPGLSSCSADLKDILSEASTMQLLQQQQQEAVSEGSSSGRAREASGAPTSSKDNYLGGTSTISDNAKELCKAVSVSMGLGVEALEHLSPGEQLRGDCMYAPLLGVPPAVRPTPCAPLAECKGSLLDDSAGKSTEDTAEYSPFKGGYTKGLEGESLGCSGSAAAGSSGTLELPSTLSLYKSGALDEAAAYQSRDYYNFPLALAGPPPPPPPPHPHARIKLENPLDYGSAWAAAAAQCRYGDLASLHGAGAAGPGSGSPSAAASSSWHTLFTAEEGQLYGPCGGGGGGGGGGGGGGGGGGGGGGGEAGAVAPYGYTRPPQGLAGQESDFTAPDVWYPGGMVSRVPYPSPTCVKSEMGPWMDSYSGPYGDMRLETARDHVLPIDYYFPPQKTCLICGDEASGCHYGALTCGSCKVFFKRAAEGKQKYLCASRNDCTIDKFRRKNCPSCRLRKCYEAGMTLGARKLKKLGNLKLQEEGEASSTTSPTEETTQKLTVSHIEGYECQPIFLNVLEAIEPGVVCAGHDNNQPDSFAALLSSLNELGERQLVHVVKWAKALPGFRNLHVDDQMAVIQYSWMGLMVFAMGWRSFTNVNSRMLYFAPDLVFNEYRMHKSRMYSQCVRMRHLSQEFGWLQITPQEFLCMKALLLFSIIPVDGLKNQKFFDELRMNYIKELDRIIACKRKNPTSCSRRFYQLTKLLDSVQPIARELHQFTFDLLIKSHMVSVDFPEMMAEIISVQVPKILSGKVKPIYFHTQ
Sequence of Estrogen receptor (Homo sapiens) (P03372 whole entry, looked up): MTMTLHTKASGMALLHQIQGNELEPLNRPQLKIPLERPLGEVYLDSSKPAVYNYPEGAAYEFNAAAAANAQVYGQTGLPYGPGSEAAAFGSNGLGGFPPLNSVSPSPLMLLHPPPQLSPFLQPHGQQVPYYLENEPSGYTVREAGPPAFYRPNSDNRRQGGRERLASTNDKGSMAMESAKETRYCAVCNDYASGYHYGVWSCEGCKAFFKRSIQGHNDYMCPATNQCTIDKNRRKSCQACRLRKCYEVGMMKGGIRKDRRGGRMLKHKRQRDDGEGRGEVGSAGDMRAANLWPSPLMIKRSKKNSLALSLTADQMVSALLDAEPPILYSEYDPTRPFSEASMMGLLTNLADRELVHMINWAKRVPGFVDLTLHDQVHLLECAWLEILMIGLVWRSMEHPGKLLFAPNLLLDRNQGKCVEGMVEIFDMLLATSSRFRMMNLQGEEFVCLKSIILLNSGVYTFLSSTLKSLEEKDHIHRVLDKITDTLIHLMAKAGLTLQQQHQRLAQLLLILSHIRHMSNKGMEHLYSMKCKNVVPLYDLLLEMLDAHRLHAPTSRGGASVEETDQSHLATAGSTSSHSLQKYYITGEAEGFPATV
Sequence of Aromatase (Homo sapiens) (P11511 whole entry, looked up): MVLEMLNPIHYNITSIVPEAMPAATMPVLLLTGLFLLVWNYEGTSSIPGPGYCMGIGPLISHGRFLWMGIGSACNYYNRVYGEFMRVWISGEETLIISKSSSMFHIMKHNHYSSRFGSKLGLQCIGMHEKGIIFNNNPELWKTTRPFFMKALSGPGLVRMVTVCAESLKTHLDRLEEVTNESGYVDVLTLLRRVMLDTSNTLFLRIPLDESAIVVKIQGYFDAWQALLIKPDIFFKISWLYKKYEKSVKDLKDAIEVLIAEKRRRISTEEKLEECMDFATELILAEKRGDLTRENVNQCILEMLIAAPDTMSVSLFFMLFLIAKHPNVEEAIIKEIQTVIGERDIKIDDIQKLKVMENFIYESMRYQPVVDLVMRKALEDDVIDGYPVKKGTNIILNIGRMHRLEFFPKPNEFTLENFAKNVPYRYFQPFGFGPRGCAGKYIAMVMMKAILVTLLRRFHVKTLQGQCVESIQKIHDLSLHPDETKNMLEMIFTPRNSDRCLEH

CC(C)OC(=O)OCOP(=O)(CO[C@H](C)Cn1cnc2c(N)ncnc21)OCOC(=O)OC(C)C
not listed: [15] | [16] | [17] | [18] | [19] | [20]
inactive: all other assays above

OC1OCCOC1O (stereo not drawn)
not listed: [17] | [18] | [19] | [20]
inactive: all other assays above

CCc1occc(=O)c1O
not listed: [8] | [17] | [18] | [19] | [20]
inactive: all other assays above

NCc1ccc(S(N)(=O)=O)cc1
inactive: [1] | [2] | [3] | [4] | [6] | [15] | [7] | [9] | [13] | [16] | [14]

COS(=O)(=O)O
not listed: [4] | [8] | [10] | [11] | [12] | [18] | [19] | [20]
inactive: all other assays above

CCO
not listed: [4] | [5] | [20]
inactive: all other assays above

O=NN(CCCl)C(=O)NC1CCCCC1
not listed: [4] | [8] | [10] | [11] | [12] | [18] | [19] | [20]
inactive: all other assays above

OC[C@H]1O[C@@H](O[C@@H]2[C@@H](CO)O[C@](O)(CO)[C@H]2O)[C@H](O)[C@@H](O)[C@H]1O
not listed: [4] | [18]
inactive: all other assays above

CN(C)CCN(C)CCO
not listed: [4] | [7] | [15] | [18] | [19] | [20]
inactive: all other assays above

CCNC(=O)NCc1cccc(Cl)c1
not listed: [4] | [6] | [18] | [19] | [20]
inactive: all other assays above

CC(=O)OC(C)=O
not listed: [3] | [8] | [10] | [11] | [12] | [18] | [19] | [20]
inactive: all other assays above

CCC(C)C(=O)OCCc1ccccc1 (stereo not drawn)
not listed: [3] | [18] | [19] | [20]
inactive: all other assays above

CC(=O)C(C)O (stereo not drawn)
inactive: [1] | [2] | [3] | [17] | [5] | [6] | [9] | [13] | [16] | [14]

O=[N+]([O-])c1c(Cl)cc(Cl)cc1Cl
inactive: [1] | [2] | [3] | [6] | [15] | [7] | [9] | [13] | [16] | [14]

O=Cc1cc2ccccc2o1
inactive: [1] | [2] | [3] | [6] | [9] | [13] | [16] | [14]

Cn1c(=O)c2c(ncn2CCO)n(C)c1=O
not listed: [4] | [8] | [10] | [11] | [12] | [18] | [19] | [20]
inactive: all other assays above

C/C=C(\C)C(C)=O
not listed: [3] | [7] | [15]
inactive: all other assays above

CC(C)=CCC/C(C)=C/COC=O
not listed: [3] | [8] | [10] | [11] | [12] | [18] | [19] | [20]
inactive: all other assays above

CSc1cnccn1
not listed: [3] | [5] | [18] | [19] | [20]
inactive: all other assays above

C/C=C(\C)C(=O)OCCc1ccccc1
not listed: [3] | [8] | [10] | [11] | [12] | [18] | [19] | [20]
inactive: all other assays above

COC(=O)/C=C\C(=O)O
not listed: [3] | [5] | [18] | [19] | [20]
inactive: all other assays above

COP(=O)(O)OP(=O)(O)OC
not listed: [3] | [18] | [19] | [20]
inactive: all other assays above

C=CCCCCCCCCC(=O)OCCCC
not listed: [3] | [18] | [19] | [20]
inactive: all other assays above

CC(=O)O[Si](C)(OC(C)=O)OC(C)=O
not listed: [4] | [8] | [10] | [11] | [12] | [18] | [19] | [20]
inactive: all other assays above

CO[Si](CCCn1c(=O)n(CCC[Si](OC)(OC)OC)c(=O)n(CCC[Si](OC)(OC)OC)c1=O)(OC)OC
inactive: [1] | [2] | [3] | [6] | [15] | [7] | [9] | [13] | [16] | [14]

O=C(Cn1ccnc1[N+](=O)[O-])NCc1ccccc1
not listed: [3] | [18] | [19] | [20]
inactive: all other assays above

— PubChem BioAssay (Tox21)
